Records with an inconclusive call do not appear. Activity calls are given as the source filed them. Rule for the calls: active = hit-call score of the fitted dose curve at least 0.9, where 1 is the maximum; inconclusive = response in the unintended direction; inactive = score below 0.9.

The nature of the assay: ACEA_ER_AUC_viability: ACEA Biosciences xCELLigence Real-Time Cell Analysis on Estrogen Receptor Agonism for Viability (AID 2283782).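 Note: hit means loss of impedance signal meaning reduced cell growth or viability.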 The method in brief:
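T-47D; phenol red-free RPMI1640 + 10% CS-FBS; 8 conc., 1:4 serial, max 100 uM final, ≤0.5% DMSO; n = 2; continuous exposure; impedance monitored to 80 h post-dose; AUC vs DMSO.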
`CC(CCO)CCCC(C)(C)O` (stereo not drawn): the AC50 is 50.5 µM (active).
For `CC1(C)[C@H]2CC[C@]1(C)[C@H](O)C2`, the compound was called inactive.
On the same count and under the same terms, with `O=C(O)c1cccc([N+](=O)[O-])c1` the entry was “inactive”.
For the compound `CCCCCCOC(=O)CCCCC`, the outcome was inactive.
Take `CC(C)c1cccc(O)c1`: the outcome was inactive.
With `CC(=O)c1c(C)cc(C(C)(C)C)cc1C`, the AC50 is 77.7 µM (active).
In the case of `CCCCCC=CCC(=O)OC`, the result was inactive.
With `Clc1nc(C(Cl)(Cl)Cl)c(Cl)c(Cl)c1Cl`, the AC50 is 24.1 µM (active).
Consider `CCn1c2ccccc2c2cc(N)ccc21`, for which the call was inactive.
Regarding `CCC(=O)OCCC(C)CCC=C(C)C` (stereo not drawn), the AC50 is 78.6 µM (active).
With `Nc1ccc(S(N)(=O)=O)cc1`, the compound was classed as inactive.
As for `CC(=O)OCC=Cc1ccccc1`, the compound was called inactive.
As to `O=C=NC1CCC(CC2CCC(N=C=O)CC2)CC1` (stereo not drawn), the AC50 is 28.5 µM (active).
As to `CC1(C)[C@@H]2CC[C@@]1(C)[C@H](O)C2`, the compound was called inactive.
`C=C(C)C(=O)O[C@H]1C[C@@H]2CC[C@@]1(C)C2(C)C`: the result was inactive.
For `CC(=O)[O][Al][O]C(C)=O`, the AC50 was 9.92 µM (active).
On to `CC(CC(C)(C)C)CC(C)(C)CC(C)(C)C` (stereo not drawn), for which the call was inactive.
Take `CCN(CC)c1ccc2c(-c3ccccc3C(=O)O)c3ccc(=[N+](CC)CC)cc-3oc2c1`: the AC50 is 29.1 µM (active).
With `Nc1cc([N+](=O)[O-])ccc1Cl`, the AC50 is 76.3 µM (active).
With `CCC(=O)OCc1ccccc1`, the result was inactive.
Consider `O=C1c2ccccc2C(=O)N1SC1CCCCC1`, for which the AC50 is 50 µM (active).
Regarding `CO[Si](CCCn1c(=O)n(CCC[Si](OC)(OC)OC)c(=O)n(CCC[Si](OC)(OC)OC)c1=O)(OC)OC`, the AC50 is 21.7 µM (active).
Take `CNC[C@H](O)c1cccc(O)c1`: the AC50 was 50 µM (active).

What is called AC50 is the concentration giving half of the maximal activity seen.

Values taken from PubChem BioAssay (EPA / NIEHS).
